Compound activity deposited in PubChem BioAssay by Johns Hopkins Ion Channel Center.
Sampled rows, rich in hits. Any-hit rate of the full collection: about 1.6%.
KCNQ2 pot: enhances the rat KCNQ2 potassium channel; CHO-K1 KCNQ2, FluxOR thallium flux fluorescence; hits give high values; O88943; B-score at 10 µM; 310,000 tested, 0.54% active;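 active = fluorescence ratio B-score at least 3 SD of library B-scores, with initial fluorescence B-score within 3 of them, cut at about 5.3 in these data; same plate scores as AID 2156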;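 also: B-score of peak minus minimum over baseline fluorescence ratio after K+ and Tl+ stimulus; positive B-score means potentiation of KCNQ2 with more thallium influx and brighter signal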
KCNQ2 inh: KCNQ2 (rat) channel inhibition; 310,000 tested, 1.1% active; O88943; CHO-K1 KCNQ2, FluxOR thallium flux, 20 min; hits give low values; AID 2156; B-score at 10 µM;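 active = fluorescence ratio B-score at most minus 3 library SDs, with starting brightness B-score within 2 library SDs, cut at about -5.5 in these data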
KCNQ2 block conf: confirmation of rat KCNQ2 potassium channel inhibitors | 1,000 tested, 57% active | activity change, negative = inhibition, % at 10 µM | shares compounds with KCNQ2 inh | AID 493025 | KCNQ2-expressing cells, thallium flux, inhibition; hits give low values
KCNQ1 spec: human KCNQ1 activity in KCNQ2 inhibitor specificity screen. shares compounds with KCNQ2 inh. KCNQ1-expressing cells, FluxOR thallium flux fluorescence; hits give low values. activity change, negative = inhibition, % at 10 µM. 1,000 tested, 15% active. AID 493026;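 active = activity change at least 3 SD of negative controls below their mean in both duplicate wells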;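 also: CHO cells stably transfected with KCNQ1 and depolarized by potassium stimulus; peak minus minimum fluorescence over baseline after thallium addition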
Target sequence (P51787 whole entry, looked up): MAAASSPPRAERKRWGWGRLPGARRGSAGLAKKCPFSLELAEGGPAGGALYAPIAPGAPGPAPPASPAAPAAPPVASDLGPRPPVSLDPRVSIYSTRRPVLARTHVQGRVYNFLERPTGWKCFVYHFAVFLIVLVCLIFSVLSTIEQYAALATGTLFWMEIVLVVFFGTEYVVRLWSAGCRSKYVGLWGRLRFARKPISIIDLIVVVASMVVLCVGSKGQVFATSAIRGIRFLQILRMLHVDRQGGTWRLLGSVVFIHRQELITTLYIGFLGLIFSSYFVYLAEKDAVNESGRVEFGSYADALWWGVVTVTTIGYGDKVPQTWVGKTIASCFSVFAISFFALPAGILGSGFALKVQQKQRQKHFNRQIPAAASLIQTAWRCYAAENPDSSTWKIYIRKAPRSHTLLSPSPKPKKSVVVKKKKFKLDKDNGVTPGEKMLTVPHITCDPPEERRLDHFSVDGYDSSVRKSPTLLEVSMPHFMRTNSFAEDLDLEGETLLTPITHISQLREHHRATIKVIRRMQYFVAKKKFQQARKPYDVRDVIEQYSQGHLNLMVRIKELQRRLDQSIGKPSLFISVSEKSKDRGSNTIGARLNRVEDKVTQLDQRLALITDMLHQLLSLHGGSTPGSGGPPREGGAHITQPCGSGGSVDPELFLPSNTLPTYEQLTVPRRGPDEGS
CHO parental ctr: activity in parental CHO cells lacking KCNQ2; shares compounds with KCNQ2 inh; thallium flux counter-screen; hits give low values; activity change, % at 10 µM; 1,000 tested, 14% active; AID 493029
KCNQ2 patch conf: confirmation of rat KCNQ2 potassium channel inhibitors; shares compounds with KCNQ2 inh; KCNQ2-expressing cells, automated patch clamp current; calls only at 10 µM; 550 tested, 49% active
Numbers stand for hits; 0 = inactive; - = no result shown; + = active, no number. Unless noted, no rule for the calls is given here.

SMILES	KCNQ2 pot	KCNQ2 inh	KCNQ2 block conf	KCNQ1 spec	CHO parental ctr	others
COc1cc2cc(C(c3nnnn3C3CCCC3)N3CCCCC3)c(=O)[nH]c2cc1OC (configuration not stated)	0	-7	-21.5%	0	0	KCNQ2 patch conf=+
CCN(CC)S(=O)(=O)c1cccc(C(=O)N/N=C/c2cccc(O)c2O)c1	0	0	-	-	-
CCCN(CCC)C(=O)c1cc(-c2ccc3c(c2)OCO3)nc2ccccc12	0	-8.5	-26%	0	0	KCNQ2 patch conf=+
O=C(OCc1nnc(-c2ccc(Cl)cc2)o1)C12CC3CC(CC(O)(C3)C1)C2	-	0	-	-	-
Cc1ccccc1-c1nnc(SCc2ccc(F)cc2)o1	0	-9.1	0	0	0
CCOC(=O)COc1c(OC)cc(Cl)cc1C1Nc2ccccc2C(=O)N1c1cccc(C)c1 (configuration not stated)	0	-10	0	0	0
N#CC(c1cccc(C(F)(F)F)c1)(c1ncc(C(F)(F)F)cc1Cl)N1CCOCC1 (configuration not stated)	-	0	-	-	-
CN1/C(=C\C(=O)Nc2cccc(Cl)c2)C(C)(C)c2ccccc21	0	-7.1	-20%	0	0	KCNQ2 patch conf=0
O=C(CCCn1c(SCC(=O)NC2CCCCC2)nc2ccccc2c1=O)NCC1CCCO1 (configuration not stated)	-	0	-	-	-
COc1ccc(-c2cc(C(=O)Nc3ccccc3N3CCOCC3)c3ccccc3n2)cc1OC	0	-8.2	-38%	-35%	-28%	KCNQ2 patch conf=+
O=[N+]([O-])c1ccc2c(c1)ncn2-c1ccccc1	0	0	-	-	-
Cc1ccc(S(=O)(=O)NCC(C)n2nc(C)cc2C)cc1 (configuration not stated)	0	0	-	-	-
O=C(NCCC(=O)N(CCc1ccccc1)Cc1ccccc1)c1ccccc1Cl	0	-6.71	-32.0%	0	0	KCNQ2 patch conf=+
O=C(/C=C/c1ccc([N+](=O)[O-])cc1)NCc1ccco1	0	0	-	-	-
CCc1ccc2nc(N(CCN(C)C)C(=O)c3ccc4ncsc4c3)sc2c1	-	0	-	-	-
COC(=O)C1CCN(C(=O)c2ccc(OC3CCN(Cc4ccccn4)CC3)cc2)CC1	0	0	-	-	-
COc1nc(-c2ccc(Cl)cc2)nnc1C	-	0	-	-	-
CCOC(=O)c1cnc2c(OC)cccc2c1N1CC(C)CC(C)C1 (configuration not stated)	0	0	-	-	-
COc1ccc(-c2cc(C(=O)N3CCCCCC3)c3cc(C)ccc3n2)cc1	0	-8.46	-29.5%	0	0	KCNQ2 patch conf=+
CCCCC(=O)NNC(=S)NC(=O)c1ccc(C)cc1	-	0	-	-	-
O=C(CSc1ccc(F)cc1)NC12CC3CC(CC(C3)C1)C2	-	0	-	-	-
CC(C)(C)OC(=O)N[C@@H](Cc1ccccc1)c1nnc(SCC(N)=O)o1	-	0	-	-	-
Cc1ccc(Sc2ccc(NC(=O)c3ccc(S(C)(=O)=O)cc3Cl)cc2)cc1	0	-8.8	0	0	0
Cc1ncc(N=Nc2ccc(F)cc2)c(-c2ccc(Cl)cc2)n1	0	0	-	-	-
Cc1ccccc1-n1c(SCC(=O)Nc2ccccc2Cl)nc2n[nH]c(C)c2c1=N	0	0	-	-	-
SMILES	KCNQ2 pot	KCNQ2 inh	KCNQ2 block conf	KCNQ1 spec	CHO parental ctr	others
COc1cc(C(=O)OCC(C)=O)cc(NC(=O)c2ccco2)c1OC	-	0	-	-	-
Cc1ccc(C)c(NC(=O)CSc2nnc(CSc3nc(C)cc(C)n3)n2Cc2ccco2)c1	-	0	-	-	-
Cc1nc(Sc2ccccc2)c(C#N)cc1-c1ccccc1	0	-9.35	0	0	0
N#Cc1nc(COc2ccc(F)cc2)oc1N1CCN(Cc2ccccc2)CC1	0	-7	-16%	0	0	KCNQ2 patch conf=+
OCCC1CN(Cc2nc3ccccc3s2)CCN1C1CCCCC1 (configuration not stated)	-	0	-	-	-
CCc1nnc(SCC(=O)NC2CC2)n1CC	0	0	-	-	-
COc1ccc(N2C(C(C)=O)=NN(c3ccccc3)C2c2cccs2)cc1 (configuration not stated)	0	-7.2	-32%	-37%	-25%	KCNQ2 patch conf=0
Cc1ccc(C(c2ccc(C)o2)c2cccc([N+](=O)[O-])c2O)o1	-	0	-	-	-
N#CC1=C(SCC(=O)c2ccccc2)NC2=C(C(=O)CCC2)C1c1ccco1 (configuration not stated)	0	0	-	-	-
Cc1cc(C)c(S(=O)(=O)N(C)c2ccccc2)c(C)c1	0	-7.47	-31.0%	0	0	KCNQ2 patch conf=0
COc1ccccc1C(=O)NNC1=C(C(=O)C(F)(F)F)CCC1	0	0	-	-	-
COCC(C)NC(C(=O)Nc1cccc(C(C)=O)c1)c1ccccc1 (configuration not stated)	0	0	-	-	-
